The results in this text go back to PubChem BioAssay (EPA / NIEHS).

Inconclusive results are not listed. Some compounds were tested as several samples or in several runs, with calls that do not always agree. Calls of active or inactive are those of the source. Rule for the calls: active = hit-call score of the fitted dose curve at least 0.9, where 1 is the maximum; inconclusive = response in the unintended direction; inactive = score below 0.9.

The test system of the assay is frog Estrogen Receptor (ER), gene 398734. In words: ATG_frER1_XSP2: Attagene TRANS-FACTORIAL Multi-Species (XSP2) HepG2 Assay for frog Estrogen Receptor (ER) (AID 2283821).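 Note: hits raise reporter mRNA above DMSO baseline so potency means agonist or activator.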 The procedure:
ATG_XSP2_multi-species_TRANS is a cell-based, multiplexed assay created by modifying the existing Attagene TRANS-FACTORIAL system to include a panel of nuclear receptors from some or all the following species: human (Homo sapiens), mouse (Mus musculus), frog (Xenopus laevis), zebrafish (Danio rerio), chicken (Gallus gallus), and turtle (Chrysemys picta). The ECOTOX-FACTORIAL format uses HepG2, a human liver cell line, with measurements taken at 24 hours after chemical dosing in a 24-well plate. Xsp2 included 3 nM 6-alpha-fluorotestosterone and 1.5 nM norgestrel to stimulate the androgen receptor.ATG_frER1_XSP2 is one of 29 assay components measured or calculated from the ATG_XSP2_multi-species_TRANS assay. It is designed to make measurements of mRNA induction, a form of inducible reporter, as detected with fluorescence intensity signals by Reverse transcription polymerase chain reaction (RT-PCR) and Capillary electrophoresis technology.The assay endpoint ATG_frER1_XSP2 was analyzed in the positive analysis fitting direction relative to DMSO as the negative control and baseline of activity. Using a type of inducible reporter, measures of mRNA for gain-of-signal activity can be used to understand the reporter gene at the transcription factor-level as they relate to the gene ER. Furthermore, this assay endpoint can be referred to as a primary readout, because this assay has produced multiple assay endpoints where this one serves a reporter gene function. To generalize the intended target to other relatable targets, this assay endpoint is annotated to the nuclear receptor intended target family, where the subfamily is steroidal.
Human liver HepG2 cells are transiently transfected with multiple reporter transcription units (MRTUs) in 6-well plates using FuGene 6 reagent (Roche; 3 ml FuGene/1 mg DNA). The MRTU constructs are regulated by a cis-regulating element (promoter). […] A major difference between the CIS and TRANS system is that in CIS activities of endogenous TFs are measured, whereas the TRANS assay evaluates changes in activities of exogenous, chimeric NR-Gal4 proteins. […] At the end of 24 hour incubation, total RNA was isolated using TriZol reagent (Invitrogen). The isolated RNA is then reverse-transcribed using oligo(dT) primer and Mo-MLV reverse transcriptase (Invitrogen) with DNAse I (Ambion) treatment for 30 min. The one-tenth of the produced cDNA was amplified by PCR using Taq DNA polymerase (Invitrogen) and two reporter sequence-specific primers. The PCR products were fluorescently labeled by primer extension with 6-arboxyfluorescein (6-FAM) 5'-labeled reporter sequence-specific primer (2 min at 95 C, 20 s at 68 C and 10 min at 72 C) and these products were digested with 5U of HpaI (New England Biolabs) for 2h at 37 C. The fragments were purified using Qiaquick PCR columns (Qiagen), analyzed on an ABI 3130xL genetic analyzer (Applied Biosystems) with peak positions identified by using a set of X-rhodamine (ROX)-labeled MapMarker1000 molecular weight standards (BioVentures). The raw capillary electrophoresis data was processed using Attagraph software (Attagene).
For `Oc1ccc(C(c2ccc(O)cc2)C(Cl)(Cl)Cl)cc1`, the call was inactive.

On to `CC(C)(c1ccc(O)cc1)c1ccc(O)cc1`, for which the AC50 was 2640 nM (active).

With `CSC(=O)c1cccc2nnsc12`, the result was inactive.

In the case of `C#C[C@]1(O)CC[C@H]2[C@@H]3CCC4=CC(=O)CC[C@@H]4[C@H]3CC[C@@]21CC`, the compound was called inactive and the AC50 was 275 nM (active).

Turning to `CCCCC(CC)CN1C(=O)C2C3C=CC(C3)C2C1=O` (configuration not stated), the compound was classed as inactive.

As for `C=CCOC(Cn1ccnc1)c1ccc(Cl)cc1Cl` (configuration not stated), the result was inactive.

`N[C@@H](Cc1cc(I)c(Oc2ccc(O)c(I)c2)c(I)c1)C(=O)O`: the half-maximal activity concentration (AC50) is 3680 nM (active) and the call was inactive.

As for `CC1(C)C(C=C(Cl)Cl)C1C(=O)OCc1cccc(Oc2ccccc2)c1` (configuration not stated), the call was inactive.

Take `CN(C)C(=O)Nc1ccc(Cl)c(Cl)c1`: the AC50 was 19600 nM (active) and the result was inactive.

Turning to `CC(C)CCCCCCc1ccc(O)cc1`, the AC50 was 750 nM (active).

For the compound `CCN(Cc1c(F)cccc1Cl)c1c([N+](=O)[O-])cc(C(F)(F)F)cc1[N+](=O)[O-]`, the compound was classed as inactive.

Consider `CC(=O)S[C@@H]1CC2=CC(=O)CC[C@]2(C)[C@H]2CC[C@@]3(C)[C@@H](CC[C@@]34CCC(=O)O4)[C@H]12`, for which the call was inactive.

Turning to `CCCCC(CC)COC(=O)c1ccccc1C(=O)O` (configuration not stated), the AC50 is 4220 nM (active).

On to `O=C(c1ccc(O)cc1O)c1ccc(O)cc1O`, for which the concentration at half-maximal activity (AC50) is 1660 nM (active).
